Source: PubChem BioAssay
Activity calls are given as the source filed them.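 Rule for the calls, unless noted: active = inhibition above 20% together with a positive visual image hit; inconclusive = visual image hit but inhibition not above 20%; inactive = no visual image hit.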

Legend:
[1] = inhibitors of TNFa-induced NFkB p65 translocation, primary screen, imaging, HUVEC, MLSMR starter and 10KST1 sets (AID 438); conditions: HUVEC TNFa-induced p65 nuclear translocation; cell count: measured here: nuclei count (cytotoxicity indicator), at 2.08 µM; inhibition: at 2 µM, stronger effect = higher value, 0% TNFa-plus-vehicle, 100% no-TNFa wells;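 note: compound added about 3h40 before a 20 min TNFalpha stimulation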;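 for inhibition: signal is the nuclear over cytoplasmic p65 intensity ratio per well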
[2] = inhibitors of mutant huntingtin aggregation, primary screen, imaging, exon1htt(103Q)mCFP cells, high-content imaging (AID 483;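 active = visual image review flags a hit and inhibition of aggregation exceeds 20%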;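 note: compound exposure lasted 3 days before fixation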;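 for nuclei count: percent of the per-plate median nuclei count of sample wells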); conditions: exon1htt(103Q)mCFP cell line, aggregate imaging, at 2 µM; inhibition of aggregation: stronger effect = higher value; nuclei count: measured here: cell count, toxicity
[3] = inhibitors of E-selectin induction by TNFa, primary screen, imaging, HUVEC, immunofluorescence, MLSMR starter and 10KST1 sets (AID 487;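 active = visually confirmed hit in the image check and inhibition above 20%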;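 for inhibition: signal is fraction of cell area covered by stained E-selectin grains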;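 for nuclei count: 100% = median nuclei count of all wells on the same plate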); conditions: HUVEC TNFalpha-induced E-selectin immunofluorescence imaging, at 2 µM; inhibition: stronger effect = higher value; nuclei count: measured here: cell number, toxicity
[4] = molecular target: Voltage-gated potassium channel subunit beta-2 (Rattus norvegicus) (UniProt P62483); assay: KvBeta enzyme negative modulators, primary screen, biochemical, NADPH fluorescence (AID 622;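 active = fluorescence slope higher than the sample average by over 3 SD, cut at about -0.22 in these data, passing the limit was not always enough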;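 note: slope of raw intensity against log time taken from 70 to 1610 s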); conditions: recombinant KvBeta, 4-cyanobenzaldehyde reduction, at 10 µM, stronger effect = higher value
[5] = molecular target: Voltage-gated potassium channel subunit beta-2 (Rattus norvegicus) (UniProt P62483); assay: KvBeta positive modulators, primary screen, biochemical, NADPH fluorescence (AID 623;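 active = NADPH fluorescence slope more negative than the mean of all samples by about 3 SD, 99.7% confidence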;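 note: fluorescence intensity change per second fitted from 20 to 320 s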); conditions: Recombinant KvBeta, NADPH fluorescence decrease slope, 10 min; at 10 µM; stronger effect = lower value
[6] = molecular target: Alpha-2C adrenergic receptor (Homo sapiens) (UniProt P18825); assay: modulators of alpha2C/GIRK thallium flux, primary screen, cell-based, HEK293 alpha2C/GIRK1/2 (AID 624;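 active = fluorescence slope after compound addition differing from the mean of all screened samples at 99.7% confidence, in either direction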;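 note: slope of fluorescence ratio to pre-addition baseline per second over 15 to 24 s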); conditions: thallium flux BTC fluorescence, at 10 µM, actives lie on both sides
[7] = inhibitors of Sendai virus-induced IRF3 signaling, primary screen, TLR/RLR signaling modifier project, cell-based, Sendai virus stimulus, luciferase, 10K MLSCN set (AID 602276;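 active = inhibition at or above 50% at 10 µM; inactive = inhibition below 50%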;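 note: firefly luciferase from ISG56 promoter only with Renilla not read in this screen; 0% = Sendai virus plus DMSO and 100% = medium plus DMSO without virus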); conditions: HEK293 RL24 IRF3 luciferase reporter, at 10 µM, stronger effect = higher value
[8] = inhibitors of poly I:C-induced TLR3 signaling, primary screen, cell-based, poly I:C stimulus, luciferase, 10K MLSCN set (AID 602277;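 active = inhibition of the reporter signal at or above 50%; inactive = inhibition below 50%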); conditions: HEK293-TLR3 RL24 IRF3 luciferase reporter, at 10 µM, stronger effect = higher value

Sequence of Alpha-2C adrenergic receptor (Homo sapiens) (P18825 whole entry, looked up): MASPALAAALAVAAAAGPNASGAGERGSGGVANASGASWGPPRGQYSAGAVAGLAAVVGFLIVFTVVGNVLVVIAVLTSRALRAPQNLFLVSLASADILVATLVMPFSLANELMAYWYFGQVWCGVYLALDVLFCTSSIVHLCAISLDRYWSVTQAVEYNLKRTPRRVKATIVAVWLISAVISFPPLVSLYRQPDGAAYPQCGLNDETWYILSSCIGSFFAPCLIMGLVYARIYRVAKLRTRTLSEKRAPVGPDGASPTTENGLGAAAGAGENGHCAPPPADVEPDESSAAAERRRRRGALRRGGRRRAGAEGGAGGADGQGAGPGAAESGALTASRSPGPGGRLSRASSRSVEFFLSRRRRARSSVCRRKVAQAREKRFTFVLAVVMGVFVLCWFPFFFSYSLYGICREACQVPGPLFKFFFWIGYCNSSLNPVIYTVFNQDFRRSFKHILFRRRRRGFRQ
Sequence of Voltage-gated potassium channel subunit beta-2 (Rattus norvegicus) (P62483 whole entry, looked up): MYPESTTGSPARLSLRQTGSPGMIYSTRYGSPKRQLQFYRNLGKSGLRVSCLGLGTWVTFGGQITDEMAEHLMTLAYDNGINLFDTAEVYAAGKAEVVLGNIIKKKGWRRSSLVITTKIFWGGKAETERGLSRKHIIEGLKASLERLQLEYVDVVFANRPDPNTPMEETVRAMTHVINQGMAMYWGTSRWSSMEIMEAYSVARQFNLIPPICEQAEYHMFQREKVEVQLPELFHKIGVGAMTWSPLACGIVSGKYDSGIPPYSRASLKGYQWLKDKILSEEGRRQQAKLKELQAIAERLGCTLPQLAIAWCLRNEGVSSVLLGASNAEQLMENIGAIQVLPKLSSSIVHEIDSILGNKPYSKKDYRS

Compound | cell count [1] | inhibition [1] | inhibition of aggregation [2] | nuclei count [2] [%] | inhibition [3] | nuclei count [3] [%] | fluorescence slope [4] | NADPH fluorescence slope [5] | slope [6] | inhibition [7] | inhibition [8]
O=C(Cc1c(F)cccc1Cl)Nc1ccncc1 | 285 | 4.3% (inactive) | 1% (inactive) | 104 | -34.2% (inactive) | 124 | -0.334 (inactive) | 2.5e-05 (inactive) | 0.00621 (inactive) | 12.9% (inactive) | 11.9% (inactive)
O=C1CCCCCC1C1(O)C(=O)Nc2ccccc21 (stereo not drawn) | 349 | 10% (inactive) | -6% (inactive) | 101 | -26.3% (inactive) | 116 | -0.424 (inactive) | 4e-05 (inactive) | 0.00358 (inactive) | 9.01% (inactive) | 29% (inactive)
COc1ccccc1N1CCN(C(=O)CSc2nc3ncnc(N)c3[nH]2)CC1 | 467 | -8.8% (inactive) | -0.2% (inactive) | 110 | -144% (inactive) | 162 | -0.52 (inactive) | 7.1e-06 (inactive) | 0.00625 (inactive) | 16% (inactive) | 23.6% (inactive)
CCOC(=O)N1CCN(c2nc(-c3ccc(Cl)cc3)cs2)CC1 | 256 | 7.4% (inactive) | 7.8% (inactive) | 80.8 | -94.3% (inactive) | 113 | -0.35 (inactive) | -3.8e-05 (inactive) | 0.00625 (inactive) | -3.5% (inactive) | -38.7% (inactive)
CCN1CCN(CCNC(=O)c2cn(C(C)c3ccccc3F)nn2)CC1 (stereo not drawn) | 560 | -29.6% (inactive) | -18.1% (inactive) | 112 | -32.9% (inactive) | 110 | -0.61 (inactive) | -1.9e-05 (inactive) | 0.00807 (inactive) | 12% (inactive) | 9.63% (inactive)
CCOC(=O)Cc1csc(NC(=O)CSc2nnc(-c3ccncc3)n2Cc2ccco2)n1 | 516 | -12.9% (inactive) | 14.5% (inactive) | 97.6 | -61.4% (inactive) | 122 | -0.595 (inactive) | -6.1e-05 (inactive) | 0.0058 (inactive) | 10.4% (inactive) | 10.6% (inactive)
COC(=O)c1ccnc(/C=N/O)c1 | 715 | -2% (inactive) | -19.8% (inactive) | 112 | 11.2% (inactive) | 108 | -0.578 (inactive) | -2e-05 (inactive) | 0.00558 (inactive) | 15.5% (inactive) | 19.8% (inactive)
O=C(NS(=O)(=O)c1ccc(NC(=O)C2CCCO2)cc1)c1ccccc1 (stereo not drawn) | 577 | -6% (inactive) | 2.1% (inactive) | 110 | -46.8% (inactive) | 125 | -0.328 (inactive) | -5.2e-05 (inactive) | 0.00463 (inactive) | 11.4% (inactive) | 17.7% (inactive)
Cc1nc(N2CCN(c3ncccn3)CC2)c2oc3ccccc3c2n1 | 583 | -8.7% (inactive) | 0.3% (inactive) | 106 | -56.1% (inactive) | 104 | -0.432 (inactive) | -1.4e-05 (inactive) | 0.00731 (inactive) | -3.03% (inactive) | -57.2% (inactive)
COc1ccc(C2(C(=O)Nc3c(C)n(C)n(-c4ccccc4)c3=O)CCCC2)cc1OC | 712 | 1.6% (inactive) | -9.8% (inactive) | 76.1 | -52.3% (inactive) | 104 | -0.427 (inactive) | 2.3e-05 (inactive) | 0.00772 (inactive) | 13.1% (inactive) | 14.9% (inactive)
CC1(C)CC(=O)C(C=NCc2ccc3c(c2)OCO3)=C(O)C1 | 665 | -29.5% (inactive) | 2.3% (inactive) | 104 | -10.4% (inactive) | 93.7 | -0.459 (inactive) | 3.1e-05 (inactive) | 0.00553 (inactive) | 13.9% (inactive) | 19.8% (inactive)
CC(=O)N1CCN(S(=O)(=O)c2ccc(S(=O)(=O)NCC(C)C)cc2)CC1 | 641 | 1.6% (inactive) | 5.2% (inactive) | 102 | -10.2% (inactive) | 110 | -0.399 (inactive) | -3.9e-05 (inactive) | 0.00517 (inactive) | 14.8% (inactive) | 12.6% (inactive)
Cc1cc(NC(=O)CCCC(=O)Nc2ccc(F)cc2)no1 | 423 | -10.5% (inactive) | 13.2% (inactive) | 72.2 | -43% (inactive) | 107 | -0.477 (inactive) | 9.1e-07 (inactive) | 0.0057 (inactive) | 5.46% (inactive) | 34.4% (inactive)
Cc1nnc(Nc2ccccn2)c2ccccc12 | 657 | 7.2% (inactive) | 8.1% (inactive) | 104 | -61.4% (inactive) | 109 | -0.465 (inactive) | -4.2e-05 (inactive) | 0.00477 (inactive) | 8.64% (inactive) | 13.2% (inactive)
COc1cc(C2C(C#N)=C(C)NC3=C2C(=O)CC(C)(C)C3)ccc1O (stereo not drawn) | 422 | -1.9% (inactive) | 1% (inactive) | 103 | -15.6% (inactive) | 103 | -0.453 (inactive) | -2e-05 (inactive) | 0.00555 (inactive) | 8.2% (inactive) | 16.9% (inactive)
COCCNC(=O)C(c1cccs1)N(C(=O)Cn1nnc2ccccc21)c1ccccc1 (stereo not drawn) | 385 | 5.9% (inactive) | 0.7% (inactive) | 98.9 | 24.6% (inactive) | 93.8 | -0.506 (inactive) | -1.1e-05 (inactive) | 0.00629 (inactive) | 10.7% (inactive) | 6.48% (inactive)
CCOC(=O)C1=C(N)OC2=C(C(=O)CC(C)(C)C2)C1c1ccoc1 (stereo not drawn) | 774 | -12.9% (inactive) | -14.6% (inactive) | 78.3 | -15.3% (inactive) | 110 | -0.418 (inactive) | -4e-05 (inactive) | 0.00368 (inactive) | 3.82% (inactive) | 7.84% (inactive)
COCCSc1nnc(NC(=O)CSCc2ccccc2)s1 | 524 | -14.6% (inactive) | 3.8% (inactive) | 112 | -31.2% (inactive) | 89.4 | -0.528 (inactive) | -3.2e-05 (inactive) | 0.00459 (inactive) | 19% (inactive) | 26.7% (inactive)
CN(C)S(=O)(=O)c1ccc(C(=O)N2CCCC2c2nc3ccccc3s2)cc1 (stereo not drawn) | 475 | -9.4% (inactive) | 4% (inactive) | 97.5 | -82.5% (inactive) | 102 | -0.524 (inactive) | 1.6e-05 (inactive) | 0.0053 (inactive) | -17.9% (inactive) | -7.19% (inactive)
CCCCn1c(SCC(=O)OCC)nc2c1c(=O)[nH]c(=O)n2C | 611 | -0.3% (inactive) | 5.2% (inactive) | 97.5 | 7.7% (inactive) | 84.3 | -0.499 (inactive) | -2.6e-05 (inactive) | 0.00682 (inactive) | 13.7% (inactive) | 21.6% (inactive)
COCCn1cc(C(=O)c2ccccc2OCC(=O)Nc2cc(C)on2)cc(C#N)c1=O | 455 | 5.8% (inactive) | -23.9% (inactive) | 77.9 | -7% (inactive) | 97.9 | -0.368 (inactive) | 6.2e-06 (inactive) | 0.00464 (inactive) | 9.82% (inactive) | 15.9% (inactive)
COCCCNC(=O)CCCn1c(=O)c2ccccc2n(CC(=O)Nc2c(C)cccc2C)c1=O | 709 | -4.7% (inactive) | -15.7% (inactive) | 105 | -64% (inactive) | 99.1 | -0.505 (inactive) | 2.2e-05 (inactive) | 0.00674 (inactive) | 8.62% (inactive) | 32.1% (inactive)
COc1ccc(NC(=O)c2cnc3n(c2=O)CCS3)cc1OC | 484 | -3.4% (inactive) | -15% (inactive) | 92.4 | -9.5% (inactive) | 98.8 | -0.515 (inactive) | -3.9e-05 (inactive) | 0.00659 (inactive) | -2.41% (inactive) | -20.9% (inactive)
CCC(C)NCC(O)COCc1ccc(Cl)cc1 (stereo not drawn) | 296 | -2% (inactive) | -4% (inactive) | 98.9 | -9.3% (inactive) | 86.6 | -0.484 (inactive) | -5.9e-06 (inactive) | 0.00563 (inactive) | 15.4% (inactive) | 20.9% (inactive)
O=C(OCN1C(=O)c2ccccc2C1=O)c1ccc2c(=O)n3c(nc2c1)CCC3 | 380 | -26.1% (inactive) | 29.8% (inactive) | 79.3 | 74.4% (inactive) | 96.4 | -0.581 (inactive) | -6.9e-05 (inactive) | 0.00527 (inactive) | 5.92% (inactive) | 16.5% (inactive)
COCCn1c(CN(Cc2ccccc2)Cc2ccccc2)nc2c1c(=O)n(C)c(=O)n2C | 633 | -19% (inactive) | -10.5% (inactive) | 100 | -48.5% (inactive) | 115 | -0.56 (inactive) | 6.1e-06 (inactive) | 0.00386 (inactive) | 18.4% (inactive) | 23.3% (inactive)
O=C(c1cccnc1NCc1ccccc1)N1CCOCC1 | 616 | -26.5% (inactive) | 5.4% (inactive) | 114 | -53.4% (inactive) | 116 | -0.613 (inactive) | 2e-05 (inactive) | 0.00541 (inactive) | -13.7% (inactive) | -5.42% (inactive)
CCc1ccccc1NC(=O)C(C#N)Cc1cccnc1 (stereo not drawn) | 575 | -1.5% (inactive) | 2.2% (inactive) | 100 | -21.3% (inactive) | 104 | -0.51 (inactive) | -9e-07 (inactive) | 0.00548 (inactive) | -6.51% (inactive) | 19% (inactive)
